# Compound activity: PubChem, The Scripps Research Institute Molecular Screening Center
# pPAFAH inh = inhibitors of human plasma PAF acetylhydrolase (pPAFAH) | Q13093 | recombinant pPAFAH, FP-rhodamine probe fluorescence polarization | inhibition, % at 3.39 µM | actives 1.5% (n = 330,000);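 active means inhibition above the mean inhibition across the screen plus 3 SD, cut at about 25% in these data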;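 further: inhibitors block binding of the rhodamine activity-based probe so polarization drops; 0% = enzyme with DMSO and 100% = wells lacking pPAFAH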
# ZTA counter = blocks Epstein-Barr virus ZTA, an EBNA-1 counter-screen; P03206; AID 2234; actives 0.15% (n = 320,000); ZTA-DNA binding, fluorescence polarization; inhibition, % at 11 µM; in the data active means inhibition above about 33%
# EBNA-1 inh = blocks EBNA-1 binding to DNA; actives 0.34% (n = 300,000); inhibition, % at 14.8 µM; EBNA-1 DNA binding, fluorescence polarization; AID 1950; in the data active means inhibition above about 28%
# PAFAH2 inh = inhibitors of human PAFAH2 | recombinant PAFAH2, FP-rhodamine activity probe, fluorescence polarization | AID 492956 | Q99487 | actives 0.99% (n = 340,000) | inhibition, % at 3.39 µM;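 active means inhibition above the mean over all tested compounds plus 3 SD, cut at about 30% in these data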;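 further: inhibitors block probe labeling of enzyme so polarization drops; 0% = enzyme with DMSO and 100% = wells lacking PAFAH2 protein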
# PAFAH1B2 inh = inhibitors of human PAFAH1B2; P68402; recombinant PAFAH1B2, FP-rhodamine activity probe, fluorescence polarization; inhibition, % at 3.39 µM; actives 1.2% (n = 340,000);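 active means inhibition above the mean of all tested compounds plus 3 SD, cut at about 24% in these data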;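 further: 0% = enzyme with DMSO and 100% = wells lacking PAFAH1B2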
# Target sequence (P68402 whole entry, looked up): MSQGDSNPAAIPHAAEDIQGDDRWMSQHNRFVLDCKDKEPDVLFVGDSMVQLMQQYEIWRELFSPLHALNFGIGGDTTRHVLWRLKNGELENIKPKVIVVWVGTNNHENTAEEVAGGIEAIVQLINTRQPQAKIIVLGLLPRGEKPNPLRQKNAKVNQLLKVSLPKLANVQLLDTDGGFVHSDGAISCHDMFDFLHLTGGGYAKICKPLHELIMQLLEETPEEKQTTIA
# PAFAH1B3 inh = blocks human PAF acetylhydrolase 1B catalytic subunit 3. recombinant PAFAH1B3, FP-rhodamine probe, fluorescence polarization. inhibition, % at 3.39 µM. Q15102. actives 0.28% (n = 340,000). AID 492972;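 active means inhibition above the screen-wide average of all tested compounds plus 3 SD, cut at about 25% in these data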;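 further: 0% = enzyme with DMSO only and 100% = wells lacking PAFAH1B3 protein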
# Target sequence (Q15102 whole entry, looked up): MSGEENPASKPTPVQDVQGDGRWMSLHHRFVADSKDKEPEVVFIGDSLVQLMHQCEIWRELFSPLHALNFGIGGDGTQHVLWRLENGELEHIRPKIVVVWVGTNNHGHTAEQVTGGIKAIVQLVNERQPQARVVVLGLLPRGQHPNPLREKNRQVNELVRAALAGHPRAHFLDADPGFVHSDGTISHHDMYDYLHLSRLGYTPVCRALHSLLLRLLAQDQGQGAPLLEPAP
# PAFAH2 FP conf = PAFAH2 (human) inhibition, confirmed | recombinant PAFAH2, FP-rhodamine activity probe, fluorescence polarization | shares compounds with PAFAH2 inh | inhibition, % at 3.39 µM | AID 493030 | actives 65% (n = 2,300);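 active means mean inhibition over three repeats above a set limit taken from the earlier primary screen, cut at about 30% in these data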;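 further: inhibitor blocks binding of rhodamine activity probe so polarization falls; 0% = enzyme with DMSO and 100% = wells lacking PAFAH2 protein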
# The depositor's hits bear a star; . = no result given. Sampled rows, rich in hits. Any-hit rate of the full collection: about 2.9%.
SMILES,pPAFAH inh,ZTA counter,EBNA-1 inh,PAFAH2 inh,PAFAH1B2 inh,PAFAH1B3 inh,PAFAH2 FP conf
CCCCNC(=O)c1onc(CSc2ccccc2CC)c1C(=O)O,11.6,8.8,-16.9,57.7*,23.9,8.8,44.0*
Cc1ccc(C(=O)OCC(=O)c2ccc[nH]2)s1,11.2,-1.1,-6.2,34.7*,4.7,6.2,31.1*
Nc1[nH]n2c(=O)cc(-c3ccccc3)nc2c1N=Nc1ccc(S(N)(=O)=O)cc1,19.7,4.8,-9.7,20.2,2.2,17.6,.
Cc1nc(CN2CCN(Cc3nc(C(c4ccccc4)c4ccccc4)no3)CC2)cs1,5.3,4.3,3.9,.,.,.,.
O=c1c2sccc2[nH]c(=S)n1Cc1ccccc1,4.4,-6.1,-4.9,62.5*,0.8,4.9,52.4*
O=C(O)c1cccc(N/N=C/C2=C(Cl)c3cc(Cl)ccc3SC2)c1,.,.,.,35.8*,14.9,17.0,15.2
CC(C)=CCC/C(C)=C/CNC(=O)C[C@H]1C[C@H](C(=O)N(C(C)C)C(C)C)[C@@]2(C)c3[nH]c4ccc(Cl)cc4c3CCN2C1=O,1.9,.,.,-4.1,2.9,6.7,.
Cc1ccc(S(=O)(=O)N2CCN(S(=O)(=O)N3CCC(C)CC3)CC2)c(C)c1,0.9,-1.9,-3.2,-10.5,2.2,10.8,.
Cn1c(O)c(C2=c3ccccc3=NC2=O)[nH]c1=S,-0.6,1.0,-5.4,4.0,-3.1,-7.6,.
O=C(OCc1nnc(-c2ccccc2)o1)c1cccnc1Cl,0.6,-13.2,-5.4,21.1,2.9,3.4,.
Cc1cc(C)n(/N=C/c2ccccc2)c(=O)c1C#N,1.2,0.3,2.6,0.9,3.0,-1.2,.
CCC(C)c1ccccc1NC(=O)COC(=O)c1ccc(C)c(NC(=O)c2ccco2)c1 (centres undefined),0.6,-17.8,5.2,78.3*,-0.5,3.7,73.6*
CN(C)S(=O)(=O)c1ccc(Cl)c(NC(=O)COC(=O)/C=C/c2ccco2)c1,2.2,-12.3,-5.2,46.1*,-0.2,1.0,46.9*
Cc1ccc(S(=O)(=O)ON2C(=O)c3cccc4cccc(c34)C2=O)cc1,2.8,-5.7,6.7,30.2*,2.7,16.7,26.2
CCn1c(=S)sc2c(=O)n(CC(=O)Nc3ccc(OC)c(Cl)c3)c(C)nc21,3.9,6.6,-2.7,-3.1,4.8,2.7,.
CCn1c(C)cc(/C=C2\NC(=O)N(Cc3ccc(Cl)cc3)C2=O)c1C,10.9,-8.8,-0.3,3.4,7.9,0.9,.
COc1ccc(CCNC(=O)COC(=O)/C=C/c2ccc(OC)cc2OC)cc1,19.5,.,.,71.5*,4.8,12.5,58.2*
Cc1ccc(NC(=O)COC(=O)C2C3CC4OC(=O)C2C4C3)cc1 (centres undefined),-3.1,4.7,4.5,55.2*,2.1,3.5,55.0*
O=C(NC1CCCCC1)C(c1ccncc1)N(C(=O)Cn1nnc(-c2cccs2)n1)C1CCCC1 (centres undefined),6.4,-12.1,-2.7,61.7*,-1.4,-4.0,53.8*
O=C(COC(=O)C1CC2C=CC1C2)Nc1cccc(S(=O)(=O)N2CCCCC2)c1 (centres undefined),6.8,7.7,-5.6,53.4*,6.5,-2.0,41.1*
NS(=O)(=O)c1ccc(CCNC(=O)c2cc([N+](=O)[O-])ccc2N2CCCCC2)cc1,2.2,3.1,3.4,-3.8,3.6,3.2,.
COc1ccc(NC(=O)NNC(=O)c2cc3ccccc3cc2O)cc1,18.4,-7.2,-1.3,-3.5,4.3,17.1,.
Cc1ccc(C)c(OCCC(=O)N2CCN(S(=O)(=O)c3ccc([N+](=O)[O-])cc3)CC2)c1,3.0,13.1,.,25.4,8.4,9.0,.
COCCN(C(=S)Nc1ccc(C)cc1C)C(C)c1cccs1 (centres undefined),1.2,1.5,5.9,19.7,6.4,0.8,.
O=[N+]([O-])c1ccc(O)c(N=Cc2sc3ccccc3c2O)c1,13.7,3.0,-3.8,32.9*,-4.6,3.1,16.3
COc1ccc(S(=O)Cc2ccc(C(=O)NCc3cccc(OC)c3)o2)cc1 (centres undefined),-0.9,-1.6,4.5,-3.4,1.6,5.8,.
CCCCNC(=O)COC(=O)c1ccccc1F,12.3,4.7,7.2,46.2*,7.4,0.4,39.6*
CC(=O)NC12CC3CC(C1)CC(C(=O)N1CCN(c4ncccn4)CC1)(C3)C2,3.5,3.0,0.7,4.4,1.5,-5.0,.
